# Measurements from PubChem BioAssay (EPA / NIEHS).
# Activity calls are given as the source filed them. Rule for the calls: active = hit-call score of the fitted dose curve at least 0.9, where 1 is the maximum; inactive = score below 0.9.
# Tests used:
# [1] = read-out: CFLAR gene, CFLAR (gene 8837); assay: LTEA_HepaRG_CFLAR: Life Technologies and Expression Analysis (LTEA) Assay for CFLAR gene using HepaRG (AID 2283455); conditions: mRNA level, 48 h; actives raise or lower the signal
# Procedure, shortened: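 Differentiated HepaRG cells in serum-free induction medium were exposed 48 h in duplicate to eight half-log concentrations up to 100 uM in 0.5% DMSO; mRNA measured by TaqMan qRT-PCR, normalized to ACTB, GAPDH, POLR2A; bidirectional fitting versus DMSO.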
# [2] = read-out: Forkhead box O1 (FOXO1), FOXO1 (gene 2308); assay: LTEA_HepaRG_FOXO1: Life Technologies and Expression Analysis (LTEA) Assay for Forkhead box O1 (FOXO1) using HepaRG (AID 2283456); conditions: mRNA level, 48 h; actives raise or lower the signal
# Procedure, shortened: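 Differentiated HepaRG cells, in serum-free induction medium with 0.5% DMSO, exposed 48 h in duplicate to 8-point half-log series from 100 uM. FOXO1 mRNA measured by TaqMan qRT-PCR, normalized to ACTB, GAPDH, POLR2A; bidirectional fit versus DMSO.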
# [3] = CEETOX_H295R_TESTO: CeeTox H295R High-throughput Steroidogenesis Assay for Testosterone (TESTO) (AID 2283457); conditions: actives raise or lower the signal;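 for AC50: cells exposed to chemicals for 48 h before medium collection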
# Procedure, shortened: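 Steroidogenesis in H295R cells following OECD 456 with minor changes; 48 h exposure. Medium testosterone by HPLC-MS/MS, DMSO as baseline, with MTT viability run in parallel.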
# [4] = read-out: growth arrest and DNA damage 45 (GADD45A), GADD45A (gene 1647); assay: LTEA_HepaRG_GADD45A: Life Technologies and Expression Analysis (LTEA) Assay for growth arrest and DNA damage 45 (GADD45A) using HepaRG (AID 2283458); conditions: mRNA level, 48 h; actives raise or lower the signal
# Procedure, shortened: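 Differentiated HepaRG cells were exposed in duplicate for 48 h in serum-free induction medium to 8-point half-log concentrations up to 100 uM in 0.5% DMSO. GADD45A mRNA was measured by TaqMan qRT-PCR, normalized to ACTB, GAPDH and POLR2A, with bidirectional fitting versus DMSO.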
# [5] = read-out: Forkhead box O3 (FOXO3), FOXO3 (gene 2309); assay: LTEA_HepaRG_FOXO3: Life Technologies and Expression Analysis (LTEA) Assay for Forkhead box O3 (FOXO3) using HepaRG (AID 2283459); conditions: mRNA level, 48 h; actives raise or lower the signal
# Procedure, shortened: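 Differentiated human HepaRG cells, 48 h post-plating, exposed in duplicate for 48 h in serum-free induction medium; 8-point half-log series from 100 uM in 0.5% DMSO. FOXO3 mRNA by TaqMan qRT-PCR, normalized to ACTB/GAPDH/POLR2A; bidirectional fit versus DMSO.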
# [6] = read-out: growth arrest and DNA damage 45 (GADD45B), GADD45B (gene 4616); assay: LTEA_HepaRG_GADD45B: Life Technologies and Expression Analysis (LTEA) Assay for growth arrest and DNA damage 45 (GADD45B) using HepaRG (AID 2283461); conditions: mRNA level, 48 h; actives raise or lower the signal
# Procedure, shortened: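 Human HepaRG monolayers receive chemicals for 48 h at eight half-log concentrations, highest 100 uM, in 0.5% DMSO. Expression is measured by TaqMan qRT-PCR and normalized to ACTB, GAPDH and POLR2A.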
# [7] = read-out: ABC Transporter (ABCC3), ABCC3 (gene 8714); assay: LTEA_HepaRG_ABCC3: Life Technologies and Expression Analysis (LTEA) Assay for ABC Transporter (ABCC3) using HepaRG (AID 2283462); conditions: mRNA level, 48 h; actives raise or lower the signal
# Procedure, shortened: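 Transcriptional change of ABCC3 in HepaRG after 48 h treatment, determined by qRT-PCR normalized to endogenous controls. Concentrations spanned eight half-log steps to 100 uM in 0.5% DMSO.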
# [8] = read-out: ABC Transporter (ABCC2), ABCC2 (gene 1244); assay: LTEA_HepaRG_ABCC2: Life Technologies and Expression Analysis (LTEA) Assay for ABC Transporter (ABCC2) using HepaRG (AID 2283464); conditions: mRNA level, 48 h; actives raise or lower the signal
# Procedure, shortened: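 After plating and 48 h culture, HepaRG medium is replaced with serum-free induction medium and chemicals are added (8 concentrations, max 100 uM, 0.5% DMSO) for 48 h. Total RNA then undergoes qRT-PCR for ABCC2 with housekeeping normalization.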
# [9] = read-out: Peroxisomal acyl-coenzyme A oxidase 1 (ACOX1) gene, ACOX1 (gene 51); assay: LTEA_HepaRG_ACOX1: Life Technologies and Expression Analysis (LTEA) Assay for Peroxisomal acyl-coenzyme A oxidase 1 (ACOX1) gene using HepaRG (AID 2283467); conditions: mRNA level, 48 h; actives raise or lower the signal
# Procedure, shortened: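 HepaRG cells, plated 48 h then switched to serum-free induction medium, were exposed in duplicate for 48 h to 8-point half-log concentrations up to 100 uM in 0.5% DMSO. ACOX1 mRNA was measured by qRT-PCR, normalized to ACTB/GAPDH/POLR2A, and fitted bidirectionally versus DMSO.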
# [10] = read-out: Alkaline Phosphatase, Placental (ALPP) gene, ALPP (gene 250); assay: LTEA_HepaRG_ALPP: Life Technologies and Expression Analysis (LTEA) Assay for Alkaline Phosphatase, Placental (ALPP) gene using HepaRG (AID 2283468); conditions: mRNA level, 48 h; actives raise or lower the signal
# Procedure, shortened: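 Using human liver HepaRG cells, chemicals are tested in duplicate over 48 h at half-log concentrations topping at 100 uM; phenobarbital 1 mM serves as induction control. ALPP mRNA change by qRT-PCR, bidirectional fit against vehicle.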
# [11] = read-out: Alpha-fetoprotein (AFP) gene, AFP (gene 174); assay: LTEA_HepaRG_AFP: Life Technologies and Expression Analysis (LTEA) Assay for Alpha-fetoprotein (AFP) gene using HepaRG (AID 2283472); conditions: mRNA level, 48 h; actives raise or lower the signal
# Procedure, shortened: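 Human HepaRG cells plated 48 h, then switched to serum-free induction medium and exposed in duplicate for 48 h to 8-point half-log series from 100 uM in 0.5% DMSO. AFP mRNA by qRT-PCR, normalized to ACTB, GAPDH, POLR2A; bidirectional fit versus DMSO.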
# BCL2L11 (gene 10018) = assay: LTEA_HepaRG_BCL2L11: Life Technologies and Expression Analysis (LTEA) Assay for Bcl-2 (BCL2L11) gene using HepaRG (AID 2283473); conditions: mRNA level, 48 h; actives raise or lower the signal
# Procedure, shortened: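 Human hepatic HepaRG cultures are treated 48 h with test chemicals (maximum 100 uM, 0.5% DMSO vehicle). Expression of BCL2L11 is measured by qRT-PCR against ACTB, GAPDH and POLR2A, with activity in either direction scored relative to vehicle.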
# [12] = read-out: Apolipoprotein A-V (APOA5) gene, APOA5 (gene 116519); assay: LTEA_HepaRG_APOA5: Life Technologies and Expression Analysis (LTEA) Assay for Apolipoprotein A-V (APOA5) gene using HepaRG (AID 2283474); conditions: mRNA level, 48 h; actives raise or lower the signal
# Procedure, shortened: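 Concentration-response of APOA5 expression in HepaRG: eight half-log doses to 100 uM, 48 h, qRT-PCR normalized to ACTB/GAPDH/POLR2A, bidirectional fitting with 0.5% DMSO as baseline.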
# [13] = read-out: ABC Transporter (ABCB1), ABCB1 (gene 5243); assay: LTEA_HepaRG_ABCB1: Life Technologies and Expression Analysis (LTEA) Assay for ABC Transporter (ABCB1) using HepaRG (AID 2283460); conditions: mRNA level, 48 h; actives raise or lower the signal
# Procedure, shortened: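 HepaRG cells exposed in duplicate for 48 h in serum-free induction medium to eight half-log concentrations up to 100 uM in 0.5% DMSO. ABCB1 mRNA quantified by qRT-PCR, normalised to ACTB, GAPDH and POLR2A; fitted bidirectionally versus DMSO.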
# [14] = read-out: ABC Transporter (ABCB11), ABCB11 (gene 8647); assay: LTEA_HepaRG_ABCB11: Life Technologies and Expression Analysis (LTEA) Assay for ABC Transporter (ABCB11) using HepaRG (AID 2283463); conditions: mRNA level, 48 h; actives raise or lower the signal
# Procedure, shortened: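 Differentiated human HepaRG cells in serum-free induction medium, dosed in duplicate for 48 h. Eight-point half-log series from 100 uM in 0.5% DMSO; ABCB11 mRNA by qRT-PCR, normalized to ACTB, GAPDH, POLR2A, fitted bidirectionally versus DMSO.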
# [15] = read-out: Broad substrate specificity ATP-binding cassette transporter ABCG2 (Homo sapiens) (UniProt Q9UNQ0); assay: LTEA_HepaRG_ABCG2: Life Technologies and Expression Analysis (LTEA) Assay for ABC Transporter (ABCG2) using HepaRG (AID 2283465); conditions: mRNA level, 48 h; actives raise or lower the signal
# Procedure, shortened: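 Differentiated HepaRG cells were exposed for 48 h in serum-free induction medium to 8 half-log concentrations, top 100 uM, in 0.5% DMSO. ABCG2 mRNA was measured by qRT-PCR, normalized to ACTB, GAPDH and POLR2A, with bidirectional fitting versus DMSO.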
# [16] = read-out: Bcl-2 (BAD) gene, BAD (gene 572); assay: LTEA_HepaRG_BAD: Life Technologies and Expression Analysis (LTEA) Assay for Bcl-2 (BAD) gene using HepaRG (AID 2283469); conditions: mRNA level, 48 h; actives raise or lower the signal
# Procedure, shortened: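 Differentiated HepaRG cells were exposed in duplicate in 0.5% DMSO for 48 h to eight-point half-log concentrations up to 100 uM. BAD mRNA was measured by Fluidigm TaqMan qRT-PCR, normalized to ACTB, GAPDH and POLR2A, and fitted bidirectionally against DMSO.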
# Chain of Broad substrate specificity ATP-binding cassette transporter ABCG2 (Homo sapiens) (Q9UNQ0 whole entry, looked up): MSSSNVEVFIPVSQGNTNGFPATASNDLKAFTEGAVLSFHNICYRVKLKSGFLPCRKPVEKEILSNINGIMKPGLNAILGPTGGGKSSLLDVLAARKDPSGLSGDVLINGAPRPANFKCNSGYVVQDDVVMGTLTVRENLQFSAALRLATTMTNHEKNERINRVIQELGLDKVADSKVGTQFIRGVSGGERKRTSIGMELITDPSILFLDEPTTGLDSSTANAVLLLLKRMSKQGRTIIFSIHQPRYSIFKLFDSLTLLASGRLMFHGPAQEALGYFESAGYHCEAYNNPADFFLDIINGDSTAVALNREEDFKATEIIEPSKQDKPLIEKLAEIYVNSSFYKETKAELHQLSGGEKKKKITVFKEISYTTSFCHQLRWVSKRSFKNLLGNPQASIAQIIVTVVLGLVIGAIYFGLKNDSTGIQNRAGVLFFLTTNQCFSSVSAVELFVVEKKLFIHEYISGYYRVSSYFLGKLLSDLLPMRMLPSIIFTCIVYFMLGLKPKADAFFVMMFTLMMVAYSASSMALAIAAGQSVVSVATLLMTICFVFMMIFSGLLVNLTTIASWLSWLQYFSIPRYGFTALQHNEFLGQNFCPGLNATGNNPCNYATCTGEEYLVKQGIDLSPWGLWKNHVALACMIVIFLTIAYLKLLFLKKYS
smiles,measurement,setting,value
NS(=O)(=O)C(F)(F)C(F)(F)C(F)(F)C(F)(F)C(F)(F)C(F)(F)C(F)(F)C(F)(F)F,AC50,[1],7.67 µM (active)
same,AC50,[2],24.9 µM (active)
same,outcome,[3],inactive
same,AC50,[4],29.1 µM (active)
same,AC50,[5],6.91 µM (active)
same,AC50,[6],20.9 µM (active)
same,AC50,[7],12.5 µM (active)
same,AC50,[8],10.1 µM (active)
same,AC50,[9],14.9 µM (active)
same,outcome,[10],inactive
same,AC50,[11],11.4 µM (active)
same,AC50,BCL2L11 (gene 10018),4.05 µM (active)
same,AC50,[12],10 µM (active)
CCCCCCOC(=O)c1ccccc1C(=O)OCCCCCC,outcome,[1],inactive
same,outcome,[2],inactive
same,outcome,[4],inactive
same,outcome,[5],inactive
same,outcome,[13],inactive
same,outcome,[6],inactive
same,outcome,[7],inactive
same,outcome,[14],inactive
same,outcome,[8],inactive
same,outcome,[15],inactive
same,outcome,[9],inactive
same,outcome,[10],inactive
same,outcome,[11],inactive
same,outcome,BCL2L11 (gene 10018),inactive
same,outcome,[12],inactive
CCCCCCCCOC(=O)c1ccccc1C(=O)OCCCCCCCC,outcome,[1],inactive
same,outcome,[2],inactive
same,outcome,[4],inactive
same,outcome,[5],inactive
same,outcome,[13],inactive
same,outcome,[7],inactive
same,outcome,[8],inactive
same,outcome,[9],inactive
same,outcome,[10],inactive
same,outcome,[11],inactive
same,outcome,BCL2L11 (gene 10018),inactive
same,outcome,[12],inactive
c1cc2ccc3cccc4ccc(c1)c2c34,outcome,[1],inactive
same,outcome,[2],inactive
same,AC50,[3],29.5 µM (active)
same,outcome,[4],inactive
same,outcome,[5],inactive
same,outcome,[7],inactive
same,outcome,[14],inactive
same,outcome,[8],inactive
same,outcome,[9],inactive
same,outcome,[10],inactive
same,outcome,[16],inactive
same,outcome,[11],inactive
same,outcome,BCL2L11 (gene 10018),inactive
same,outcome,[12],inactive
